# Assay outcomes from PubChem BioAssay.
# Peg3 prom inh: Peg3 promoter-driven luciferase inhibitors, primary screen, cell-based, HeLa, luciferase luminescence | hit rate 1.7% among 360,000 | HeLa PEG-Prom luciferase reporter, overnight | inhibition, % at 20 µM;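 active = inhibition of at least 50% at 20 µM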
# Mdm2-MdmX inh: inhibitors of human Mdm2-MdmX association, primary screen, cell-based, luminescence, split luciferase, SaOS-2, uHTS; SaOS-2 split-luciferase Mdm2/MdmX complementation; hit rate 3% among 330,000; Protein Mdm4 (Homo sapiens) + E3 ubiquitin-protein ligase Mdm2 (Homo sapiens), …; AID 485346, 2010; inhibition, % at 8 µM;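 active = inhibition of at least 50% at 8 µM in the primary screen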
# HIF-2a inh: HIF-2a reporter inhibitors, primary screen, luminescence, 786-0 RCC cells; hit rate 0.72% among 360,000; AID 624352, 2012; inhibition, % at 18.8 µM; 786-0 RCC cells HIF-2a reporter, luciferase luminescence, overnight;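 active = inhibition of the luminescence signal of 40% or more relative to plate controls, in a single-dose primary screen at 18.75 µM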
# KKLEB cytotox: cytotoxicity in KKLEB CF airway cells, primary screen, cytotoxicity control for CF NF-kB inhibitor project, cell-based, uHTS, fluorescence assay plates | KKLEB CF airway cells viability, ATPlite luminescence, overnight; hits give low values; cells stimulated with P. aeruginosa culture filtrate | activity change (cytotoxicity), % at 5 µM | hit rate 0.36% among 360,000;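 active = corrected activity change at or below -50% at 5 µM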
# ABHD5 PLIN5 PPI: ABHD5-PLIN5 interaction inhibitors, primary screen, cell lysate, split luciferase complementation, luminescence. Split G. princeps luciferase complementation, 4 h. inhibition, % at 4 µM. hit rate 0.78% among 360,000;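 active = inhibition above the mean inhibition across every tested compound plus 3 SD, cut at about 22% in these data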;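 note: 0% = DMSO only wells and the 100% control is not disclosed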
# CF NFkB inh: inhibitors of PAF-induced NF-kB signaling, primary screen, cell-based, GFP fluorescence, uHTS; KKLEB NF-kB-GFP reporter, GFP fluorescence overnight; hit rate 0.86% among 360,000; inhibition, % at 5 µM; AID 588850, 2011;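 active = at least 50% inhibition at 5 µM, scaled per plate between neutral and stimulator controls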;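 note: PAF is a Pseudomonas aeruginosa culture filtrate used as stimulus; plate controls were PAF-stimulated DMSO wells for no effect and unstimulated DMSO wells for full effect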
# Mdm2-MdmX conf: Mdm2-MdmX complex disruptors, retested hits, confirmation, luminescence, single concentration. shares compounds with Mdm2-MdmX inh. Mdm2-MdmX binding, luminescent assay. inhibition, % at 8 µM. hit rate 55% among 10,000. AID 489028, 2010; in the data active = inhibition above about 40%
# FLuc counter: full-length luciferase signal inhibition, confirmation, counter-screen for Mdm2/MdmX interaction inhibitor project, cell-based, single concentration, SaOS-2. hit rate 77% among 6,200. shares compounds with Mdm2-MdmX inh. SaOS-2 full-length luciferase counterscreen, luminescence. inhibition, % at 8 µM. AID 504607, 2011;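 active = mean inhibition at 8 µM reaching about 37%, which flags the compound as non-specific, limit read from the data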;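 note: p53-null SaOS-2 cells with luciferase driven by a doxycycline-inducible promoter; compound on cells about two nights before reading with doxycycline added after day one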
# Numbers without * were called inactive; . = no result shown. Sampled rows, rich in hits. Any-hit rate of the full collection: about 4.6%.
SMILES,Peg3 prom inh,Mdm2-MdmX inh,HIF-2a inh,KKLEB cytotox,ABHD5 PLIN5 PPI,CF NFkB inh,Mdm2-MdmX conf,others
CCCCOc1ccccc1NC(=O)Cn1c(-c2nonc2N)nc2ccccc21,50.0,89.8*,9.1,-23.2,3.0,26.9,20.1,
O=C(COC(=O)CNC(=O)C1CCCCC1)Nc1ccccc1Cl,4.2,-7.1,0.4,-11.0,-10.1,24.9,.,
CCCOC(=O)c1ccc(Oc2c(-c3ccc(OCC)cc3O)n[nH]c2C)cc1,-25.1,71.4*,-18.8,3.8,-19.8,-3.7,11.3,
Cc1ccc(NS(=O)(=O)c2cc(C(=O)N(C)C3CCN(C)CC3)ccc2Cl)cc1Cl,13.0,3.5,5.5,-11.0,-3.3,-4.9,.,
Cc1cccc(CNc2ncnc3ccc(-c4ccc5c(c4)OCCO5)cc23)c1,20.6,66.2*,16.1,-2.0,7.4,5.1,33.0,
COCCNc1nc2c(-c3cccc(C(F)(F)F)c3)nnn2c2ccccc12,13.4,39.6,4.0,-4.1,-5.2,-15.1,.,
Cc1ccc(C(=O)Nc2ccnc(-c3cccnc3)n2)cc1,-113.5,28.5,-205.3,20.5,1.1,-32.2,.,
COc1cc2nc(N(CCCN(C)C)C(=O)c3ccc(S(=O)(=O)N4CCc5ccccc54)cc3)sc2cc1OC,-15.3,32.1,5.7,-5.1,2.3,-4.5,.,
COC(=O)c1cc(O)cc(OC)c1C(=O)c1c(O)cc(C)cc1O,9.0,-13.7,14.0,-9.8,-1.7,24.3,.,
O=C(NNc1c2ccccc2nc2ccccc12)C(O)c1ccccc1 (stereo not drawn),13.8,78.5*,1.7,4.4,8.6,-27.0,81.8*,FLuc counter=34.4
CCc1ccc(N(CC)C(=O)c2ccc3c(Cl)c4c(nc3c2)CCC4)cc1,20.1,56.2*,27.8,-20.3,0.3,42.6,31.6,
CC(C)[C@@H]1Cc2[nH]c(=O)[nH]c(=O)c2[C@H](c2ccc(F)cc2)O1,.,.,12.3,.,1.8,.,.,
Cn1c(=O)c2cc(NC(=O)CCc3cccnc3)ccc2n1Cc1ccc(F)cc1,1.3,.,2.4,6.8,-7.1,-2.9,.,
CC(C)C[C@H]1CNC(=S)N1CC1CCN(CCCC2CCCC2)CC1,-16.0,.,-5.4,-14.5,8.2,22.8,.,
COc1cccc(N2CCN(CC(=O)NC(=O)NC3CCCCC3)CC2)c1,8.6,26.0,2.3,14.8,-2.9,-25.9,.,
Cc1cc(NC(=O)c2c(F)cccc2Cl)n(-c2nc3ccccc3[nH]2)n1,16.8,68.0*,15.7,1.0,-9.6,-41.2,32.0,
COC(=O)c1ccc(CNC(=O)CN2C(=O)NC(Cc3ccccc3)(c3ccccc3)C2=O)cc1 (stereo not drawn),18.7,.,14.9,-20.4,1.3,1.9,.,
CSc1nnc2c3cc(F)ccc3n(Cc3ccccc3)c2n1,11.8,27.0,8.2,-26.3,6.7,10.7,.,
CCCCC(=O)N(C)c1c(CC)nc2c(OCCC)cccn12,3.3,.,10.4,-3.6,-0.3,1.9,.,
O=C(CCl)Nc1cc(-c2ccccc2)nn1-c1ccccc1,40.6,83.8*,-24.6,-53.5*,-6.1,-0.3,62.0*,FLuc counter=22.4
CC(C)OCCCn1c(=N)c(C(N)=S)cc2c(=O)n3ccccc3nc21,2.4,61.1*,11.0,-20.1,-7.8,13.6,30.1,
c1ccc(CCc2nn3c(-c4ccncc4)nnc3s2)cc1,-35.1,68.7*,-7.6,-13.7,0.6,72.0*,58.9*,FLuc counter=33.7
CCOc1ccc(CCN2C(=S)N([C@@H](Cc3ccc(O)cc3)CN3CCC[C@@H]3CN3C(=S)NC[C@@H]3CC(C)C)C[C@@H]2Cc2ccccc2)cc1,-22.9,.,-19.6,-3.3,19.4,25.4,.,
COCCn1c(-c2ccc(NC(C)=O)cc2)nc2c1c(=O)[nH]c(=O)n2CC(C)C,15.7,5.1,7.1,-1.2,-0.8,5.0,.,
Cc1cc(C)cc(C(=O)NC(CC(N)=O)c2ccc(N3CCCCCC3)c([N+](=O)[O-])c2)c1 (stereo not drawn),-10.6,2.1,2.7,-13.5,-0.2,7.5,.,
SMILES,Peg3 prom inh,Mdm2-MdmX inh,HIF-2a inh,KKLEB cytotox,ABHD5 PLIN5 PPI,CF NFkB inh,Mdm2-MdmX conf,others
CCCCCc1cc(=O)oc2c(C(CCN3CCCCC3)c3ccc4c(c3)OCO4)c(OC)cc(OC)c12 (stereo not drawn),96.4*,93.1*,12.9,-11.3,12.9,13.3,49.1*,FLuc counter=65.1*
CN(C(=O)CSc1nnc(-c2ccc(F)cc2)n1C)C1CCS(=O)(=O)C1 (stereo not drawn),8.7,-16.3,23.2,-8.9,2.0,7.2,.,
O=C(N[C@H]1C/C=C\C[C@@H](CC(=O)N(CCO)Cc2ccccc2)C(=O)NC[C@H](c2ccccc2)OC1=O)OCC1c2ccccc2-c2ccccc21,75.1*,58.2*,10.3,-6.6,2.7,-8.8,11.7,
COCCNC(=O)C1(C)Cc2c(-c3ccc4c(c3)OCO4)ccnc2O1 (stereo not drawn),25.3,.,11.3,6.4,3.4,-0.9,.,
CC1(C)C[C@@H](O)[C@]2(C)CC[C@]3(C)C(=CCC4[C@@]5(C)CC[C@H](O)[C@](C)(CO)C5CC[C@]43C)[C@@H]2C1 (stereo partly drawn),15.9,76.8*,-3.7,-33.3,-7.1,6.9,-43.6,
COc1cccc(C2C3=C(CCCC3=O)NC3=C2C(=O)c2ccccc23)c1 (stereo not drawn),.,9.2,.,.,.,.,.,
Fc1ccccc1/C=N/NC(=S)Nc1ccc(Cl)cc1Cl,-64.7,80.0*,-90.6,-23.9,-3.9,29.2,72.0*,FLuc counter=89.8*
COc1cccc(C(=O)C(CCC#N)c2ccccc2)c1 (stereo not drawn),8.7,.,13.0,4.3,5.3,24.5,.,
Cc1cnc(C(=O)OCC(=O)N(Cc2ccccc2)C(C)(C)C)cn1,-12.0,-4.7,8.0,11.3,6.2,-8.2,.,
Cc1cccc2cc(CN(C(=O)c3cnccn3)C3CCCCC3)c(Cl)nc12,24.2,84.4*,3.2,3.1,-1.0,0.4,82.6*,FLuc counter=36.3*
O=C(CCN1C(=O)/C(=C/c2ccccc2F)SC1=S)NCCc1ccc(O)cc1,44.9,71.4*,27.0,2.2,-1.9,-19.8,53.0*,FLuc counter=33.0
CCOC(=O)C(C)N1C(=O)S/C(=C/c2ccc3c(c2)n(C)c(=O)n3C)C1=O (stereo not drawn),-62.9,51.0*,-60.0,-15.6,3.1,-15.6,19.2,
Cn1c(=O)c2c([nH]c(OCc3ccc(Cl)cc3Cl)[n+]2Cc2ccc(F)cc2)n(C)c1=O,25.7,56.9*,19.7,-15.7,-2.1,15.4,13.2,
